PubChem BioAssay (Tox21)
Inconclusive results are not listed. A call without a number means that no potency is given here. Active and inactive are the calls of the source. Calls come from the whole dose curve.

Assay: p53 small molecule agonists, cell-based qHTS assay with rat liver microsomes (AID 1963578)
Conditions: HCT-116 p53RE-bla, beta-lactamase ratio, 16 h; series mostly up to 66 µM
Outline: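 Metabolic activation is supplied by rat liver microsomes with NADPH (each 0.5 mg/mL final). p53RE-bla cells incubate with compound 16 h at 37 C; reporter activity is measured by LiveBLAzer fluorescence.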

SMILES	Potency
CC(=O)C(=O)O	inactive
CCC(C)(C)C(=O)O[C@H]1C[C@@H](C)C=C2C=C[C@H](C)[C@H](CC[C@@H]3C[C@@H](O)CC(=O)O3)[C@H]21	inactive
Nc1cc([N+](=O)[O-])ccc1C(=O)O	inactive
CC(C)(C#N)c1cc(Cn2cncn2)cc(C(C)(C)C#N)c1	inactive
C=C(C)CNCC	inactive
Cc1ccc(S(=O)(=O)N=C=O)cc1	inactive
CCCOC(=O)c1ccccc1	inactive
Cc1cccc(C(=O)O)c1	inactive
Nc1ccc(S(=O)(=O)c2ccc(N)cc2)cc1	inactive
Cc1cccc(O)c1C	inactive
C1COCCN1	inactive
CCCc1cc(=O)[nH]c(=S)[nH]1	inactive
CCCCOCCOCCOC(C)=O	inactive
CCCCOC(=O)CC(CC(=O)OCCCC)(OC(C)=O)C(=O)OCCCC	inactive
CC(C)CC(=O)CC(C)C	inactive
C=C(C)C(=O)OCC(C)C	inactive
CCCCCCCC(=O)OC	inactive
Oc1ccc2ccccc2c1N=Nc1ccccc1	inactive
Cc1cc(CC(=O)O)n(C)c1C(=O)c1ccc(Cl)cc1	inactive

SMILES	Potency
CC(C)OP(=O)(CP(=O)(OC(C)C)OC(C)C)OC(C)C	inactive
O=C(O)CCCCCCCCC(=O)O	inactive
CCCCCCCC(=O)OCC(O)CO (configuration not stated)	inactive
CCCCC(CC)COC(=O)/C=C/c1ccc(OC)cc1 (configuration not stated)	inactive
NC(=O)c1ncn([C@@H]2O[C@H](CO)[C@@H](O)[C@H]2O)n1	inactive
COc1ccc(OC)cc1	inactive
COCC(C)N (configuration not stated)	inactive
COc1ccccc1O	inactive
CCCCCCCC/C=C\CCCCCCCC(=O)O	inactive
CC(C)(C)C1CCC(O)CC1 (configuration not stated)	inactive
NC(N)=Nc1nc(CSCC/C(N)=N/S(N)(=O)=O)cs1	inactive
O=C=Nc1ccc(Cc2ccc(N=C=O)cc2)cc1	inactive
CCN(CC)CCOC(=O)c1ccc(N)cc1	inactive
CCCCCCc1ccc(O)cc1O	inactive
COCCCN	inactive
Cc1cccc(C)c1O	inactive
CCCCCC/C=C/CCCCCCCC(=O)O	inactive
O=C(c1ccc(O)cc1)c1ccc(O)cc1O	inactive
CCCCCCCCCCCCCC(=O)OC(C)C	inactive

SMILES	Potency
OC[C@@H](O)[C@@H](O[C@@H]1O[C@H](CO)[C@H](O)[C@H](O)[C@H]1O)[C@H](O)[C@@H](O)CO	inactive
c1ccc2cc3c(ccc4ccccc43)cc2c1	inactive
C1CNCCN1	inactive
Cc1cccc2n[nH]nc12	inactive
CCCCCCCCCCCCO	inactive
CCCCCCCCCCC=CC1CC(=O)OC1=O (configuration not stated)	inactive
O=C(/C=C/C=C/c1ccc2c(c1)OCO2)N1CCCCC1	inactive
CCC(=O)OC/C=C/c1ccccc1	inactive
Cc1noc(NS(=O)(=O)c2ccc(N)cc2)c1C	inactive
C=CC(C)(CCC=C(C)C)OC(C)=O (configuration not stated)	inactive
Clc1ccc(Sc2cc(Cl)c(Cl)cc2Cl)cc1	inactive
OC(Cn1cncn1)(Cn1cncn1)c1ccc(F)cc1F	inactive
C/C=C(C)/C=C/C=C(C)C	inactive
CC/C=C(\C(=O)N[C@@H]1C(=O)N2C(C(=O)OCOC(=O)C(C)(C)C)=C(COC(N)=O)CS[C@H]12)c1csc(N)n1	inactive
CCNC(=S)NCC	inactive
O=c1n(CC2CO2)c(=O)n(CC2CO2)c(=O)n1CC1CO1 (configuration not stated)	inactive
NNCCc1ccccc1	inactive
C=C(C)C1CC=C(C)CC1 (configuration not stated)	inactive
[O-]/[N+](=N\O)c1ccccc1	inactive
